From the supplement of paper PMC3334620
In all, about 33,000 sequences were measured (“E-score (-0.5 to 0.5)”: median about -0.01, highest 2% from about 0.26 on). Only a selection was taken, and the highest values are over-represented in it overall.

biological target: Ste12 (UniProt P13574); test: PBM E-score (8-mer binding enrichment) (E-score (-0.5 to 0.5)); higher = stronger / more preferred TF binding; conditions: protein concentration: 200 nM; construct: GST-DNA-binding domain
Outline: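 PURExpress in vitro transcription/translation supplied GST-tagged yeast transcription factors, either full-length or DNA-binding domain. Applied at about 100-200 nM to universal all-10-mer Agilent arrays double-stranded by primer extension, the bound protein was detected with fluorescent anti-GST. E-scores, modified Wilcoxon-Mann-Whitney statistics, were given by the Universal PBM Analysis Suite to ungapped eight-base words pooled with their reverse complements after masliner normalisation.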

Chain of UniProt P13574 (P13574 whole entry, the tested form may be a part): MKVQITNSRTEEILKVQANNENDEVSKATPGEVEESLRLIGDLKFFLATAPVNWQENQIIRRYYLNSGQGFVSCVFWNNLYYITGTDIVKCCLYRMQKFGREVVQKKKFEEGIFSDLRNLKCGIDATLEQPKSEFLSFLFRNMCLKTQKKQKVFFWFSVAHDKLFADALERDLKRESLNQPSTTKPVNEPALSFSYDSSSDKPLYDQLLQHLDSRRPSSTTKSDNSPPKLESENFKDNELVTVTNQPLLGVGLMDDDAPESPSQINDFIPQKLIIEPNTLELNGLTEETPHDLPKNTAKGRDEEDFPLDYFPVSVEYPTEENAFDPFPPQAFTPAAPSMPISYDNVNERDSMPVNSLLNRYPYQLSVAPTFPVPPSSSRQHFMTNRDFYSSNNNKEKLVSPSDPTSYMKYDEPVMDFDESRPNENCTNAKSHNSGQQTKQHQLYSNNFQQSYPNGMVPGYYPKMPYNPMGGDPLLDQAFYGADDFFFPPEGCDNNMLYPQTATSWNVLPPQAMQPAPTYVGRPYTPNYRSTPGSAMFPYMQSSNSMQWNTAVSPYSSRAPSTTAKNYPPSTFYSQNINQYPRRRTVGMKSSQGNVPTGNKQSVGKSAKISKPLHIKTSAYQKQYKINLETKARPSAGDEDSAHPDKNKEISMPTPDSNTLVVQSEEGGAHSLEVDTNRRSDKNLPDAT

Sequence | PBM E-score
CAACAACC | 0.0311
CAATTTAG | 0.118
GGAAATAA | 0.284
AATTTATC | 0.281
CATGAGCG | -0.0776
GGATGAAC | -0.196
TCCATAAA | 0.11
ATCTGAAC | -0.0162
TCAGTCAA | -0.0289
CTATGAAA | 0.211
CCAAACGA | 0.0156
AGATTAAT | 0.0881
ACGTCAAA | 0.0313
CCAGCTCA | -0.194
CGCGGGAC | 0.012
AATATCAG | 0.0475
ACCCATCC | 0.00204
CAAAAACC | 0.128
ACTGGGAA | 0.0846
ACAATTAT | 0.212
AAGTAAAC | 0.0949
AAAAAACA | 0.331
AATAAACA | 0.284
TCTGAAAA | 0.12
ACTTTTAA | 0.164
CTTAATAA | 0.232

Sequence | PBM E-score
ACCAAAAC | 0.235
ACTCTGCT | -0.0783
GAAAAATC | 0.201
CCGTTTCG | 0.164
ACTTTCAG | 0.0489
CAAGTCTG | -0.0972
CCAATCCA | -0.0476
TATGGAAA | 0.292
TTACAAAA | 0.301
AGAAGACA | -0.132
AAGTCGGC | -0.16
AAACAACT | 0.174
AAACTTAA | 0.298
CTTGAGGA | -0.147
TAATTAAA | 0.173
CCGGTCGC | -0.0319
AATGAAGC | -0.0558
GTATGAGA | -0.0324
AAGTTACG | 0.0247
CGCGGGGA | 0.333
GACTCTGC | -0.0845
TACCTAAA | 0.138
GCCGCTTA | 0.0462
CAGTTAAA | -0.00288
AAAACAGA | 0.295
GCATGAAC | -0.0143

Sequence | PBM E-score
CGAAACAG | 0.244
GATGATGC | -0.125
GATAAAGA | 0.0926
AAACAAGT | 0.149
AATTAAAG | 0.103
CTGTAACC | 0.183
GTACCTCA | -0.173
GGAAACGA | 0.275
AAAACACC | 0.213
AGCAGTAG | -0.168
ATTGTGTG | -0.0472
AGCGCTAC | -0.0647
CCTAGAGC | -0.189
CCCTCCAC | -0.0433
CTCTTAAG | -0.0926
CACCTAAC | 0.0515
TCGTCTCA | 0.134
ATTGTTTG | 0.184
GCCTGAAA | 0.273
ATAATAAA | 0.255
CGCGCGGC | 0.306
AAATTTAT | 0.263
ATGAAAAG | -0.0787
AAAAACCG | 0.178
ACCGCGCT | -0.16
CGGACCAA | -0.096

Sequence | PBM E-score
AGTGCAAA | 0.101
CGGTTTGC | 0.0736
CGTAACAG | 0.205
AATCCAGC | -0.221
ATTGCGAG | 0.127
ACGTAGCG | -0.0127
AATGTTAT | 0.265
AGCCCCTC | -0.00471
AAGGTTCG | -0.185
AATGCTAG | -0.181
ATAACCAG | -0.0264
ACGTTGAT | 0.0985
GGATGAAA | 0.395
AGACAGCT | -0.111
AGTTCGAC | -0.147
TGAATGAA | 0.208
CCAGATCC | -0.149
CTGGCATC | -0.283
AAACCGCC | 0.212
GCATTTTA | 0.165
TAGTGATA | -0.126
AGTATATA | 0.295
CTTTATTA | 0.112
TTATAAAA | 0.268
GAGATGAA | 0.156
TCGTTGCA | -0.0015

Sequence | PBM E-score
CTGAAAAC | 0.0248
CCGTTTGA | 0.056
CGGTGGAC | -0.157
CGTGGAAA | 0.19
GTAAAAAC | 0.206
TATGAAAA | 0.152
ATTGGGCG | -0.00653
CATGTTTA | 0.199
GTGAAATA | 0.169
AGGCGGGC | 0.0738
AGTCTAAT | 0.00604
CCTCTTGC | 0.0254
AAACAACA | 0.287
TGATTTAA | 0.266
TACCAAAA | 0.204
CAGGTTTC | 0.361
GCGGAAAA | 0.253
AAGTTCGT | -0.226
AACGTCCG | -0.102
CCCGTAAG | -0.0733
ATGTTACG | -0.0262
GACATTAA | 0.173
AACGCTAA | -0.0143
AACTCAGC | 0.109
AGCCTCTC | -0.234
CCTAGACG | -0.134

Sequence | PBM E-score
GTAGCTAC | -0.201
GACAAACA | 0.0473
CTTTGTTC | 0.227
ATTTGAAG | 0.0968
CATGAAAG | -0.00226
AAACATGC | 0.231
GCTCTACC | -0.167
GATAGAAC | 0.0461
AGTTTTGG | 0.104
AAACATAT | 0.273
AAAAGTGA | 0.267
CCCCACCG | 0.137
AGGGTGGA | -0.218
CCTTTTCG | 0.19
GCCTAAAC | -0.125
AAACATTC | 0.12
AGCTGGGA | -0.0199
GATGAATC | 0.0548
CGAGGGGA | 0.0767
GCTGTGAA | -0.0834
GCGTAGCA | 0.0572
AAATTTAA | 0.289
ACGTTTAG | -0.156
CGTGAAAA | 0.22
GAAATAAC | 0.121
GTGAGACA | 0.256

Sequence | PBM E-score
GAACTCCC | 0.0278
CCCCACCC | 0.361
AGACTGCT | 0.0365
AGAAAAGA | 0.297
TGGCATAA | 0.307
GAAAGAAA | 0.297
AACTGAAG | 0.158
ATGGGAAG | -0.0232
CTAAAAAG | 0.218
ATAGCATA | -0.011
GAAACGAA | 0.367
CCCGTTTC | 0.274
GAGCTTTA | -0.0834
GTTTATTA | 0.304
GAGGGGAA | 0.0394
CGGATGAA | 0.268
AAAACCTC | 0.207
GGGTTCAC | -0.0147
ATATTTAA | 0.347
AAAGATAT | 0.273
ATAAAGTC | 0.167
CAAAATTA | 0.247
CCAAGGGC | -0.139
GAAATAAA | 0.282
TATGATAA | 0.131
CGACCGTC | -0.173

Sequence | PBM E-score
ATTTTGTC | 0.114
TATGGTCA | -0.0454
ATCGAAAC | 0.324
CCTAGAAA | 0.144
TTAACAAA | 0.246
TCCGACGA | -0.109
GGCTTAGA | -0.0335
ATCATTAA | 0.298
AATTTTTC | 0.181
AATGATAT | 0.113
AGGGGAGG | 0.348
CAAACCGC | 0.00675
ACATACAC | 0.0702
ATAATTAC | 0.131
AAGTTGAC | 0.0703
TAAGGCAA | 0.0326
CGTAAAGA | -0.0705
AACTATCA | 0.262
CATTTTCC | 0.123
CAACCGCG | 0.0561
CGAATGAA | 0.084
TTGCAAAA | 0.242
ATGTTTGG | 0.151
ATCTATGC | -0.0236
CAAATATA | 0.0746
AAAAAACG | 0.269

Sequence | PBM E-score
GCGTTTTA | 0.352
AAATATTA | 0.352
AACCTAAA | 0.324
CTAGTGTA | 0.129
TAAATTGA | 0.288
AAAAATAC | 0.25
CGTTCTCA | 0.0637
AGTTGTAA | 0.068
AACATAAG | 0.289
CTCGTTTA | 0.0722
ATGTAAAT | 0.113
GTGTTTCA | 0.489
ACGATGAA | 0.274
CGGGACTA | -0.0932
ATAGTTTA | 0.0232
TCATTAAA | 0.324
AAACATCC | 0.249
TGCTGAAA | 0.24
GGAGGGCA | 0.0377
AACGACCA | -0.0479
